Shown are actives, neighbours in structure and some others; about 1.8% of the full set was active somewhere.
Mito fusion yeast: mitochondrial division inhibition or fusion activation. Potency, µM (series often up to 46.1 µM), most hits filed as activators. AID 485298. S. cerevisiae fusion-defective mutant growth rescue, CellTiterGlo 48 h. 0.23% of 320,000 active; also: nearly all actives have a fitted effect of over 45% in size
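S. cerevisiae fusion-defective temperature-sensitive mutants (e.g. fzo1-1, mgm1-5) grown 48 h at 37C in YPEG (ethanol/glycerol non-fermentable) medium with 23 nl compound per well; growth rescue read as CellTiterGlo luminescence.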
GRP78 ERSR act: inducers of ER stress response in human glioma cells. U87-MG GRP78 promoter luciferase reporter, 16 h. 0.02% of 420,000 active. Potency, µM, actives largely listed as activators; also: series mostly up to about 76 µM; nearly all actives have a fitted effect of over 35% in size
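ERSR induction read as luciferase luminescence (Bright-Glo, 10 min at room temperature) in stably transfected human U87-MG glioma cells exposed to compounds for 16 h, using GRP78 as sensor.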
TCR act: activators of T cell receptors. primary human leukocytes, anti-CD3, IL-2 HTRF, 48 h. Potency, µM (doses to about 9.22 µM), usual class: activators. 330,000 tested, under 10 active. AID 504894
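Compounds are tested in HTS on primary human leukocytes co-incubated with a-CD3 beads for 48 hr. IL-2 output is measured by time-resolved FRET.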
A-T KAP1 phos: potential ataxia-telangiectasia treatment | F2112 A-T fibroblasts, KAP-1 phosphorylation AlphaLISA; neocarzinostatin DNA damage 30 min before lysis | Potency, µM (series often up to 57.5 µM), most hits filed as activators | 0.19% of 320,000 active; also: nearly all actives have a fitted effect of over 45% in size
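ATM-like activity read as KAP-1 phosphorylation via AlphaLISA donor/acceptor antibody pairs after lysis and 6 hr at 25C. Cells were ATM-null patient fibroblasts (F2112, hTERT), dosed 60 min, then exposed to the DSB inducer NCS for 30 min.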
ClpP mod: qHTS Assay for Activators of ClpP. purified B. subtilis ClpP, FRET peptide cleavage, 20 min. Potency, µM (titrated, usually from 57.5 µM). 1.9% of 340,000 active. AID 651965, 2013; active = well fitted falling curve with a large enough effect; inconclusive = small, poorly fitted or top-dose-only effect; inactive = no such curve, though single readings can be large or run the other way; also: the source files actives as falling curves though it sought activators and does not explain the sign; nearly all actives have a fitted effect of over 65% in size
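Purified B. subtilis ClpP, 10 microg/mL final in Tris/HCl pH8 with KCl, BSA, glycerol and Tween-20, cleaved an Abz/nitrotyrosine-quenched decapeptide. Fluorescence (ex 320, em 430) was read at 0 and 20 min at room temperature. Delta was normalized to 5.8 microM ADEP and DMSO/no-enzyme controls.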
MBNL1 CUG block: blocks human MBNL1 binding to CUG repeat RNA | Q9NR56 | TR-FRET MBNL1-His/biotin-(CUG)12 binding, 665/545 ratio | Potency, µM (highest dose often 57.5 µM), usual class: inhibitors | 0.036% of 280,000 active | AID 2675; active = well fitted inhibition curve with a large enough effect in the signal ratio, with a control signal flat, not every such curve was filed as active; inconclusive = small, poorly fitted or top-dose-only effect, or effect the other way, or a change in a side signal; inactive = no such curve, though single readings can be large or run the other way; the % refers to the signal ratio
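His-tagged MBNL1 binding to biotinylated (CUG)12 RNA was measured by TR-FRET using terbium anti-His antibody (0.055 ng/ul final) and streptavidin-XL665 (5 nM final). Compounds were titrated 92 nM to 58 uM; 60 min at room temperature.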
Numbers stand for hits; 0 = inactive; ? = inconclusive; - = not tested or not shown; ! = not confirmed by another sample. Unless noted, calls follow the shape of the dose curve; as a rule, active = well fitted curve in the direction sought with a large enough effect; inconclusive = small, poorly fitted or top-dose-only effect, or another doubt; inactive = no such curve, though single readings can be large; an effect the other way counts as inactive or inconclusive.

SMILES	Mito fusion yeast	GRP78 ERSR act	TCR act	A-T KAP1 phos	ClpP mod	MBNL1 CUG block
CC(=O)c1ccc2c(c1)C1C=CCC1C(c1cc3c(cc1Br)OCO3)N2 (configuration not stated)	13µM	0	0	0	?	-
CC1CCc2c(sc(/N=C/c3ccco3)c2C(N)=O)C1 (configuration not stated)	0	0	0	16µM	-	0
COc1ccc(CNc2ccnc(-c3ccc(N(C)C)cc3)n2)c(OC)c1	-	0	-	-	-	-
CCCCCCc1c(O)c2ccccc2[nH]c1=O	0	0	0	0	25µM	0
COc1ccc(S[C@@H]2C[C@@H](C(=O)Nc3ccc4nccnc4c3)N(C3Cc4ccccc4C3)C2)cc1	-	0	-	-	-	-
Cc1c(Cl)cccc1NC(=O)CSc1nc(=O)n(CCCN2CCOCC2)c2c1CCC2	0	0	0	0	20µM	-
Cc1ccc(-c2nc3ncccc3o2)cc1NC(=O)CC(C)C	0	0	0	0	11.2µM	-
c1ccc(CN2CCC3(CCCc4ccccc43)CC2)cc1	23µM!	0	0	0	0	-
Nc1c(Cl)cc(C2=NCCn3nc4cc(C(F)(F)F)ccc4c32)cc1Cl	12.6µM	0	0	0	0	-
C/C=C1\COC(C(=O)NCCN2CCOCC2)(C(F)(F)F)C=C1C=C(C)C (configuration not stated)	-	0	-	-	-	-
C=CCn1c(-c2cccs2)nc2ccccc21	0	0	0	0	2.82µM	0
CC1Cc2ccccc2N1C(=O)c1ccc(F)c(S(=O)(=O)N2CCOCC2)c1 (configuration not stated)	-	0	0	0	28µM	-
O=C1C=C(Nc2ccccc2)c2ccccc2C1=O	0	0	0	35.5µM	-	?
C[C@@H]1C(=O)O[C@@H]1[C@@H](C)CO[Si](c1ccccc1)(c1ccccc1)C(C)(C)C	-	0	-	-	-	-
Cc1ccc(-n2nc(CO)c(C(=O)NCc3cccnc3)n2)cc1	-	0	-	-	7.94µM	-
CCOC(=O)CSc1nnc2c(n1)C1(C)CCC2C1(C)C (configuration not stated)	0	0	0	0	0	0
CN(CC(=O)Nc1cccc(F)c1)C(=O)c1cc(-c2ccccc2)nc2ccccc12	?	0	0	0	0	-
Cc1ccc(-c2nc3cccnc3s2)cc1NC(=O)C(C)C	-	0	-	-	?	-
Cc1ccc(NC(=O)c2ccc(NC(=O)N3CCSc4ncccc43)cc2)cc1Cl	-	0	-	-	31.6µM	-
CCn1nnc(NC(=O)c2cccc(-c3cc4ccccc4oc3=O)c2)n1	0	0	0	0	14.1µM	?
Cc1ccccc1NC(=O)c1c(C)[nH]c(=S)c(C#N)c1-c1ccco1	0	0	0	0	14µM	0
COc1ccc2[nH]c(=O)c(CN(C)C(=O)COc3ccccc3)cc2c1	0	0	0	0	32µM	0
O=C(Nc1ccc(-c2nc3ccccc3o2)cc1)c1ccc(N2C(=O)C3C4C=CC(C4)C3C2=O)cc1 (configuration not stated)	0	0	-	0	3.16µM	0
N#CC1=C(N)N(c2ccccc2)C(c2cccc([N+](=O)[O-])c2)C1(C#N)C#N (configuration not stated)	0	0	0	0	0	?
NC(=S)NN=C1CSSC1	-	35µM	-	-	0	-
O=C(Nc1ccccc1)c1nc[nH]c1C(=O)NCc1ccccc1	0	0	0	0	0	-
Cc1ccsc1/C=N/n1cnc2sc(C)c(C)c2c1=O	0	0	0	0	32µM	0
CC(C)Cc1nc2oc3c(NCc4cccnc4)ncnc3c2c2c1CCC2	0	0	0	0	17.8µM	0
CC/C=C\CC[C@H](O)C1=CCCCC1=O	-	0	-	-	-	-
Cc1ccc(C(=O)Nc2ccc3c(c2)C(=O)N(CC2CCCO2)C3=O)cc1 (configuration not stated)	0	0	-	0	0	0
